From ChEMBL document CHEMBL4513216, “Probing the Open Global Health Chemical Diversity Library for Multistage-Active Starting Points for Next-Generation Antimalarials” (ACS Infect Dis, 2020) come the findings set out here.

Out of some 69,000 compounds screened, about 8,600 (12%) showed an effect of 50% or more. The sample holds strong results, similar compounds and a random draw of the others, so the mix is not that of the screen.

The experiment relates to Plasmodium berghei. As to the kind of experiment: Screen against P. berghei liver stage (PbLuc), transformed with Luciferase, at 10uM. The experiment is classed as functional, HepG2. As to conditions: tested at 10 uM.
As for `CNC(=O)c1ccc(C(=O)N2CCC(Nc3cccnn3)CC2)cn1`, the INHIBITION was -0.219%.
As for `CC(CO)NC(=O)Nc1ccc(S(C)(=O)=O)nc1` (configuration not stated), the figure is -38.695%; as for `CCOCC(=O)NCC(Cc1cccc(F)c1)N1CCCCC1=O` (configuration not stated), 54.1%.
As for `Cc1cccc(C(=O)NCc2cccnc2N(C)C)n1`, the figure is 35.6%; as for `Cc1nn(C)c2cn(C(C)C(=O)NCc3ccncc3)nc12` (configuration not stated), 32.5%; as for `Cc1ccc2nc(C(=O)N(C)[C@@H]3CC[C@@H](N4CCCC4)[C@@H]3O)cn2c1`, 1.068%.
In the case of `O=C(Cc1cccs1)N1Cc2nc(CN3CCCC3)oc2C1`, the INHIBITION is on record as 30.5%.
As for `N#Cc1ccccc1C(=O)NCCC1CN(Cc2ccco2)CCO1` (configuration not stated), the figure is 23.3%; as for `O=C(CN1CCCC(c2ccn[nH]2)C1)Nc1nc2c(s1)CCC2` (configuration not stated), 83.2%; as for `Cc1nc2sccn2c1C(=O)N1CCn2nc(C(=O)NC3CC3)cc2C1`, 25.5%.
As for `O=S(=O)(C1CC1)N1CCCn2cnc(COc3cccnc3)c2C1`, the figure is -4.26%; as for `Cc1cccc(-c2nc(CN3CCc4cncnc4C3)no2)c1`, -12.2%.
As for `O=C(NCc1cccnc1)N1CCc2ncnc(C3CC3)c2CC1`, the figure is -14.3%; as for `CCN1CCCC1CNC(=O)CCSc1ccc2c(c1)OCCO2` (configuration not stated), 38.5%; as for `Cc1ncc(C(=O)NCCNC(=O)Cc2cccc(F)c2)s1`, -13.5%.
`N#CC(Sc1nnnn1C1CCOCC1)C1CCCCC1` (configuration not stated): the INHIBITION stood at -58.6%.
As for `Cc1ccc2nc(C)c(C)c(C(=O)N[C@H]3COC[C@@H]3N3CCCC3)c2c1`, the figure is 59.1%.
As for `Cc1ccc2c(n1)N(CCN(C)C)CCN(C(=O)c1ccco1)C2`, the figure is 54.4%; as for `CCOC(=O)NCCNC(=O)c1cc2ccccc2nc1N1CCCC1`, -7.36%; as for `Cc1cc(C(=O)N2CCn3nc(C(=O)NC4CC4)cc3C2)nc(C)n1`, 34.2%.
As for `Cc1csc(NC(=O)CN2CCC(c3ccnn3CCO)CC2)n1`, the figure is 66%.
In the case of `O=C(c1ccc(N2CCOCC2)nc1)N1CCCC(n2ccnc2)C1` (configuration not stated), the INHIBITION was 13.05%.
As for `CCN(CC1CN(Cc2cccc(C#N)c2)CCO1)c1cccnn1` (configuration not stated), the figure is 58.5%.
Consider `CC(=O)N1Cc2ccccc2CC1C(=O)Nc1ccc(C)cn1` (configuration not stated), for which the INHIBITION worked out at 32.7%.
Regarding `O=c1cc(N2CCNCC2)cnn1CCCn1cccn1`, the INHIBITION was 49.9%.
As for `COc1cccc(CC(=O)N2CCC(c3ccn4nccc4n3)CC2)c1`, the figure is 23.9%; as for `CC(C)Sc1ccc(C(C)Nc2nc3c(cnn3C)c(=O)[nH]2)cc1` (configuration not stated), 76.8%; as for `Fc1ccc(C2CCCCN2Cc2cc(-c3ccccn3)no2)cc1` (configuration not stated), 51.8%.
As for `COc1cccc(CN2CCCCCC2c2cccc(C)c2)c1O` (configuration not stated), the figure is 56.1%; as for `Clc1ccc(CN(CCN2CCOCC2)Cc2cccnc2)cc1Cl`, 8.12%.
With `COc1ccc(CN(Cc2ccco2)Cc2[nH]cnc2C)c(OC)c1`, the INHIBITION was found to be 20.6%.
On to `Cc1nn(C)c(C)c1CNC(=O)c1cc(NC(=O)C2CC2)n(C)n1`, for which the INHIBITION was found to be 31.35%.
As for `CSc1ccc(C(=O)N2CC(=O)N(CC(C)(C)C)CC(O)C2)cc1` (configuration not stated), the figure is 37.4%; as for `c1ccc(-c2nc(CNC3CCCN(c4cccnn4)C3)no2)cc1` (configuration not stated), 48.4%.
Consider `CCN(Cc1nonc1C)C(=O)Cn1nc(C(F)(F)F)cc1C`, for which the INHIBITION was 44.35%.
As for `CCC(C)NC(=O)CS(=O)(=O)Cc1cc(Cl)c2c(c1)OCCCO2` (configuration not stated), the figure is -58.7%.
As for `Cc1cnn(CCNCC(O)COc2cccc(C(F)(F)F)c2)c1` (configuration not stated), the figure is 37.4%.
As for `Fc1cnc(N2CCC3(CC2)CC(OCc2cccnc2)CO3)nc1` (configuration not stated), the figure is 30.5%; as for `Cc1cc(CNC(=O)N2CCc3ccccc3C2CO)c(C)o1` (configuration not stated), 2.43%.
For `Cc1cn[nH]c1C1COCCN1Cc1c[nH]cn1` (configuration not stated), the INHIBITION is given as 35.6%.
As for `O=C(NCCn1cccc1)C1CCC(=O)N(C2CCCC2)C1` (configuration not stated), the figure is 41.2%; as for `COc1ccc(CN2CCN(c3ncc(Cl)cn3)CC2)cc1`, 11.8%.
As for `CNc1cnc(CC2COCCN(Cc3cccc(C)n3)C2)cn1` (configuration not stated), the figure is 3.48%; as for `Cc1ccc(OCc2occc2C(=O)O)cc1`, 64.1%; as for `Cc1cnc(CN(C)C2CCCN(Cc3noc(C4CC4)n3)C2)cn1` (configuration not stated), 10%.
As for `CCC(C(=O)NC1CCCCC1)n1ccc2ncccc2c1=O` (configuration not stated), the figure is -4.12%; as for `COc1ccc(CNc2c(N3CCN(C(C)=O)CC3)c(=O)c2=O)cc1`, 54%.
For the molecule `CC(C)CNC(=O)[C@H]1C[C@H]2CN(Cc3cccnc3)C[C@@H]1O2`, the INHIBITION is recorded as 65.9%.
As for `CC(=O)Nc1cccc2c1ccn2CC(=O)Nc1nc[nH]n1`, the figure is 21.5%; as for `CC(C)N1CCCC1c1csc(N)n1` (configuration not stated), 16.8%; as for `Cc1ncc(CN2CCCC2c2ccc(C(=O)NCc3ccoc3)s2)s1` (configuration not stated), 37.4%.
As for `COc1ccccc1[C@@H]1CN(Cc2ccncc2)C[C@H]1C(=O)O`, the figure is -21.8%; as for `COCCCN1CCN(C(=O)C(c2cccc(F)c2)N(C)C)CC1` (configuration not stated), 50.1%; as for `O=C1CCCN1Cc1ncn2c1CN(C(=O)NC1CCCCC1)CCC2`, -19.5%.
As for `Cc1nc(CO[C@@H]2CN(Cc3cccs3)[C@@H]3COC[C@@H]32)cs1`, the figure is -33.3%; as for `CNC(=O)[C@@H]1C[C@@H](NC(=O)c2ccc(OC)o2)CN1Cc1sccc1C`, 20.8%.
In the case of `OC(CNc1ncnc2c1CCNCC2)C(F)(F)F` (configuration not stated), the INHIBITION is recorded as 13.6%.
`COCc1noc(-c2ccc(N3CCCC3c3nccs3)nc2)n1` (configuration not stated): the INHIBITION is given as 43%.
As for `Nc1cc(C(=O)N2C[C@@H]3CC[C@H]2CN(Cc2cccnc2)C3)ccn1`, the figure is 4.64%.
As for `CN1CCN(CCNC(=O)C(OC2CCCC2)c2ccccc2)CC1` (configuration not stated), the figure is 35.2%; as for `CC(C)CN1CCC2(CC1)CC(NS(C)(=O)=O)c1ccccc1O2` (configuration not stated), 6.55%; as for `COc1cccc(C2=CCN(CCN3CCCC3=O)CC2)c1`, 51.7%.
For the molecule `Cc1cnn(CCNCc2ccc(C#N)cc2)c1`, the INHIBITION is recorded as 6.8%.
As for `CCCN(CCC)C(=O)Cn1c(SC)nc2ccsc2c1=O`, the figure is 39.1%; as for `CN(CCc1ccccc1)C(=O)CN1C(=O)OC[C@@H]1c1ccccc1`, 36.9%.
As for `O=C(c1cocn1)N1CCC2(CC1)CC(Oc1ccccn1)CO2` (configuration not stated), the figure is -0.804%; as for `COc1coc(CN2CCCC(CCc3ccc(F)cc3)C2)cc1=O` (configuration not stated), 73.5%.
As for `CCCc1noc(CN(C)Cc2ccc3c(c2)OCO3)n1`, the figure is 19.3%; as for `CC(c1nc(-c2ccccc2)no1)N1CC(n2cccn2)C1` (configuration not stated), -66.5%.
As to `CC(C)(C)CCN1CCC(c2nnc(Cn3cccn3)n2C2CC2)CC1`, the INHIBITION turned out to be 32.2%.
As for `Cc1cnccc1CCNC(=O)Nc1cnc(N(C)C)nc1`, the figure is 42.3%; as for `CCc1noc(C(C)N2CCN(CC)CC2)n1` (configuration not stated), -54.6%; as for `CN(Cc1cccs1)C(=O)CS(=O)(=O)Cc1ccc(Cl)c(Cl)c1`, 62.2%.
In the case of `Cc1cc(NC(C)c2csc(C)n2)n2nc(C)c(C)c2n1` (configuration not stated), the INHIBITION was 25.4%.
As for `Cc1ccc(CN2CCC3(CC2)CC(CC(=O)NC(C)C)CO3)s1` (configuration not stated), the figure is -62.7%; as for `CCCc1nc(NC2(COC)CCCC2)c2cnn(C)c2n1`, 22.6%.
As for `Cc1nc(CN2CCC(N(C)Cc3nnc(C4CC4)n3C)C2)oc1C` (configuration not stated), the figure is 16.8%.
As for `CN(C)CCN(Cc1ccccc1)C(=O)C1=NNC(=O)CC1`, the figure is 18%; as for `Cc1nc(C(=O)N2CCCC2c2cnn(C)c2)ccc1C#N` (configuration not stated), 13.3%.
In the case of `O=C(CCc1cccnc1)N(Cc1ccsc1)CC1CCCO1` (configuration not stated), the INHIBITION is on record as -9.86%.
As for `CCn1cc(CN2CCCN(C(=O)c3sccc3C#N)CC2)cn1`, the figure is 24%.
As for `Cc1ncsc1-c1nnc(C2CCN(Cc3ccc(F)cc3)CC2)o1`, the figure is 35.3%; as for `COCC1CN(C(=O)c2cccs2)Cc2nccn2C1` (configuration not stated), 67.5%.
As for `Cc1ncccc1Oc1ncnc(N2CCC3(CCCO3)CC2)c1C`, the figure is -5.12%; as for `Cc1cc2c(c(-c3cncc(C(=O)N4CCCC4)n3)c1)OC(CN)C2` (configuration not stated), 57.3%; as for `OC1(CN2CCCC2)COCCN(c2ncnc3[nH]cnc23)C1` (configuration not stated), 56.1%.
Turning to `Cc1cnn(CC2CN(CCCS(C)(=O)=O)CCO2)c1` (configuration not stated), the INHIBITION was found to be -12.1%.
`CCS(=O)(=O)N1CCc2c(cccc2NC(=O)NCCOC)C1`: the INHIBITION came to 3.95%.
As for `COCCNC(=O)Cc1cnc(-n2cccc2)s1`, the figure is 41.1%.
Take `COc1ccc(N2CCN(Cc3nc(CSC)no3)CC2=O)cc1`: the INHIBITION was -42.9%.
As for `COC(=O)c1ccc(C)c(N2CCNC2=O)c1`, the figure is 34%; as for `COc1ccc(C)cc1NC(=O)Nc1cnc(O)nc1O`, 0.29%; as for `Cn1ccc(NC(=O)NC2CCCN(c3ccccc3Cl)C2=O)n1` (configuration not stated), 74%.
As for `CNC(=O)C1CCN(c2nc3nc[nH]c(=O)c3s2)CC1`, the figure is 24.7%.
As for `CN(Cc1ccc(N(C)C)cc1)C(=O)CS(=O)(=O)c1ccc(Cl)cc1`, the figure is 64.3%; as for `Cc1ccc(C(=O)N2Cc3ccccc3C2)cc1N1CCNC1=O`, 2.74%; as for `O=C(Cn1ccc2ccc(F)cc21)NC[C@@H]1CCCN2CCCC[C@H]12`, 58.3%.
With `CCNc1cc2c(nn1)CCN(C(=O)CC1CCCCC1)C2`, the INHIBITION is reported as 30.2%.
`CCCC(=O)N1C[C@@H]2CCN(c3cnccn3)C[C@@H]2C1`: the INHIBITION is -30.7%.
As for `O=S(=O)(c1ccccc1)N1CCC2(CCCN2Cc2cccc(F)c2)C1` (configuration not stated), the figure is 78.8%; as for `CCOCC1CN(C(=O)c2ccncn2)Cc2cnn(CC)c21` (configuration not stated), 35.7%; as for `O=C(NS(=O)(=O)c1ccc(F)cc1)C1CCOc2ccccc21` (configuration not stated), 48.5%.
As for `O=C(Cn1cccn1)N1CCC(Oc2ccc(C(F)(F)F)cn2)CC1`, the figure is 40%; as for `COC(=O)CC1c2cccnc2C(=O)N1Cc1ccccc1` (configuration not stated), 36.6%.
As for `CCCC(=O)N(CCCN1CCOCC1)c1nc2c(C)ccc(Cl)c2s1`, the figure is 42.7%; as for `CCOCC(O)CN1CCN(C(=O)c2cc(Cl)ccc2F)CC1` (configuration not stated), -18%.
In the case of `CCN1CCCC(NC(=O)c2ccc(C)[nH]c2=O)C1` (configuration not stated), the INHIBITION worked out at 55.5%.
